Source: PubChem BioAssay AID1259415 (National Center for Advancing Translational Sciences (NCATS), 2018)
Hit rate of the full screen: of about 410,000 compounds, about 18,000 (4.4%) were called active. Roughly 7% stayed inconclusive and do not appear here. Only a selection was taken, and actives are over-represented in it overall. A number with no mark means an inactive call. Rule as the data show it: active = activity change below about -60%; inconclusive = no clear call, values can overlap the other calls; inactive = above about -39%.

Experiment: qHTS Assay for inhibitors of the human cytomegalovirus (HCMV)
Conditions: HFF cells, HCMV-luciferase reporter, 72 h; at 57.5 µM; hits give low values
Summary of the method: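 Screen run at 2 compound doses on HFFs infected with reporter HCMV, MOI 1 PFU/cell. Luciferase activity from cell lysates at 72 h post infection gave inhibition relative to buffer-only and Salinomycin wells.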
% is scaled to controls: 0 for no effect and ±100 for the full control effect.

In the case of COc1cc(/C=C2/SC(=S)N(Cc3ccccc3)C2=O)cc(OC)c1O, the activity change, negative = inhibition is reported as -63.1% (active).
With Cc1cccnc1C(NC(=O)C1CCN(Cc2ccc(Cl)c(Cl)c2)CC1)c1ccc(Cl)cc1 (stereo unspecified) the activity change, negative = inhibition was -88.1% (active).
For CC(=O)c1cc(C#N)c(N2CCCCC2)nc1C, the activity change, negative = inhibition was -92.4% (active).
With CCc1ccc(Nc2n[n+](-c3ccccc3)c(-c3cccc(Cl)c3Cl)s2)cc1 the activity change, negative = inhibition was -69.1% (active).
With Cc1ccc2nc(/C(C#N)=C\c3ccc(OC(=O)c4cccs4)cc3)[nH]c2c1 the activity change, negative = inhibition was -67.5% (active).
In the case of O=C(Nc1cccc(C(F)(F)F)c1)c1ccc(N2CCNCC2)c([N+](=O)[O-])c1, the activity change, negative = inhibition is reported as -65.3% (active).
For CCCCS(=O)(=O)c1oc(-c2cccs2)nc1S(=O)(=O)c1ccccc1, the activity change, negative = inhibition was -108% (active).
With COCC(C)n1c(C)cc(C(=O)COc2ccc(C)nc2[N+](=O)[O-])c1C (stereo unspecified) the activity change, negative = inhibition was -71.3% (active).
With Cc1ccc(OCC(=O)c2cc(C)n(Cc3ccco3)c2C)c([N+](=O)[O-])n1 the activity change, negative = inhibition was -78.9% (active).
For COc1ccc(Nc2cc(Sc3ccc(OC)cc3)ncn2)cc1, the activity change, negative = inhibition was -88.8% (active).
With CC1CC(C)CN(C(=O)CSc2ccsc2[N+](=O)[O-])C1 (stereo unspecified) the activity change, negative = inhibition was -70.8% (active).
With COC(=O)c1c(C)[nH]c(C(=O)/C=C/c2ccc(Cl)cc2)c1C the activity change, negative = inhibition was -85.4% (active).
In the case of Cc1ccc(CCC(=O)Nc2ncc(Cc3cc(Cl)ccc3Cl)s2)o1, the activity change, negative = inhibition is reported as -89.7% (active).
With NC(=O)C1CCN(C(=O)COc2cccc3cccnc23)CC1 the activity change, negative = inhibition was -88.1% (active).
With CC(C)(C)c1ccc(Oc2ccc(N)cc2)cc1 the activity change, negative = inhibition was -86.3% (active).
With COc1ccc(-c2csc(Nc3ccc(O)cc3)n2)cc1 the activity change, negative = inhibition was -72.3% (active).
With O=c1oc2ccccc2cc1-c1csc(Nc2ccc(O)cc2)n1 the activity change, negative = inhibition was -87.2% (active).
In the case of O=C(OCc1nnc(-c2ccccc2)o1)c1cc(=O)[nH]c2ccccc12, the activity change, negative = inhibition is reported as -98.7% (active).
In the case of CCOC(=O)/C(=C\c1ccc([N+](=O)[O-])cc1)C(=O)c1cc(C(C)=O)c(Nc2ccccc2)s1, the activity change, negative = inhibition is reported as -106% (active).

Point of comparison: Cc1cc(C)cc(NS(=O)(=O)c2ccc3[nH]cc(C(=O)N4CCCCC4)c(=O)c3c2)c1, activity change, negative = inhibition 1.5%. Against it:
- COc1cc(Cl)cc(C2NC(=O)NC(C)=C2C(=O)NCc2ccccc2)c1O (stereo unspecified) — higher, 3.06%
- COc1ccc(CCNC(=O)CCCCn2c(=O)c3ccccc3n(Cc3ccccc3)c2=O)cc1OC — lower, -9.1%
- COc1cc2c(cc1OC)C(C(=O)NCc1ccco1)C1c3ccccc3CCN1C2=O (stereo unspecified) — higher, 3.83%
- COCCNC(=O)CSc1c(C)cnc2c1c(=O)n(C)c(=O)n2C — higher, 8.83%
- Cc1cccc2nc(-c3ccc(Cl)s3)c(Nc3ccc4c(c3)OCCO4)n12 — higher, 19.5%
- O=C(NC(c1ccc(Cl)cc1)c1cnccn1)C1CCN(Cc2ccc(Cl)cc2)CC1 (stereo unspecified) — higher, 18.3%
- Cc1ccc(C(NC(=O)C2CCN(CCOc3ccc(Cl)cc3Cl)CC2)c2ccccn2)cc1 (stereo unspecified) — higher, 23.2%
- Cc1ccc(CSc2nc3cccnc3n2Cc2ccc(C(=O)NC3CC3)cc2)cc1 — higher, 112%
- CCn1c(CN2C(=O)CSc3ccccc32)n[nH]c1=S — lower, -8.44%
- CC(=O)c1cc(C#N)c(N2CC(C)OC(C)C2)nc1C (stereo unspecified) — lower, -16.2%
- Cc1cc(C)c2cc(C#N)c(N3CCNCC3)nc2c1 — lower, -15.9%
- CC(=O)NC(Cc1ccc(F)c(F)c1)C(=O)NC1CCN(c2nnnn2-c2ccccc2)CC1 (stereo unspecified) — lower, -16%
- COc1ccc(-c2nonc2NC(=O)c2oc3ccc(F)cc3c2C)cc1OC — lower, -12.8%
- O=C(NC1CC(=O)N(c2ccccc2)C1)c1ccco1 (stereo unspecified) — higher, 43.8%
- COc1cc(Br)c(-c2sc(Nc3ccccc3)n[n+]2-c2ccccc2)cc1OC — higher, 25.2%
- COc1ccc(C)cc1Nc1n[n+](-c2ccccc2)c(-c2cccc(Cl)c2Cl)s1 — higher, 8%
- CCCCC(=O)OC1=CN(Cc2ccccc2)S(=O)(=O)c2ccccc21 — lower, -6.62%
- CN(Cc1cccs1)C(=O)Cc1c[nH]c2ccccc12 — higher, 26%
- CC(C)C12CN3CC(C(C)C)(CN(C1)C3c1ccc(OCc3ccccc3)cc1)C2=O (stereo unspecified) — lower, -7.28%
- Cc1ccc2nc(/C(C#N)=C/c3ccccc3F)[nH]c2c1 — higher, 206%
- Cc1ccc2nc(/C(C#N)=C/c3ccc(-c4ccc(C(=O)OC(C)C)cc4)o3)[nH]c2c1 — higher, 41%
- COCCNC(=O)CSc1nc(-c2ccccc2)[nH]c1-c1ccc(C)cc1 — lower, -25.2%
- CCOc1cc2[nH]c(=O)n(Cc3ccc(C(=O)NCCN(CC)CC)cc3)c(=O)c2cc1OCC — lower, -5.64%
- O=C(NC1C2CC3CC(C2)CC1C3)c1ccc(N2CCNCC2)c([N+](=O)[O-])c1 (stereo unspecified) — higher, 6.12%
- Cc1cccc(C)c1NC(=O)CNC(=O)c1ccc(N2CCOCC2)c([N+](=O)[O-])c1 — higher, 25.4%
- CSc1oc(-c2cccs2)nc1S(=O)(=O)c1ccc(Br)cc1 — higher, 29.5%
- Cc1ccc(CSc2oc(-c3cccs3)nc2S(=O)(=O)c2ccc(C)cc2)cc1 — higher, 12.7%
- Cc1ccc(-n2nc(CO)c(C(=O)NCCc3ccccc3)n2)cc1 — higher, 18.9%
- CCOC(=O)c1cccc(NC(=O)Cn2cnc3nc4c(cc3c2=O)CCCC4)c1 — higher, 4.14%
- CC(NC(=O)COc1cccnc1[N+](=O)[O-])c1ccc(Cl)cc1Cl (stereo unspecified) — lower, -23.4%
- COc1ccc(C)cc1-n1nnnc1SCC(=O)c1cc(C)n(Cc2ccco2)c1C — higher, 39.6%
- Cc1ccc(OCC(=O)Nc2ccccc2Sc2ccc(Cl)cc2)c([N+](=O)[O-])n1 — lower, -14.6%
- CCc1ccccc1NC(=O)CN(C)C(=O)COc1ccc(C)nc1[N+](=O)[O-] — lower, -24.2%
- O=S(=O)(NCCc1nnc2ccc(SCc3ccc(Cl)cc3Cl)nn12)c1ccccc1 — higher, 5.81%
- Cn1nc(C(=O)OCC(=O)N(Cc2ccccc2)C(C)(C)C)c2ccccc2c1=O — higher, 2.54%
- COc1ccc(NC(=O)CSc2ncnc3[nH]ncc23)cc1 — lower, -2.36%
- COc1ccc(NC2=CC(=S)NC(C)(C)C2)cc1 — higher, 42.8%
- Cc1ccc(Sc2ccncc2S(N)(=O)=O)cc1 — higher, 55.9%
- O=C(CSc1ccsc1[N+](=O)[O-])N1CCCCC1 — higher, 3.43%
- CC1CC(C)CN(C(=O)CSc2nnc(CSc3ncccn3)n2C)C1 (stereo unspecified) — lower, -15.8%
- CC(C)C(OC(=O)c1cccs1)C(=O)NC1CCCCC1 (stereo unspecified) — higher, 55.6%
- CC(C)=C1N(S(=O)(=O)C(F)(F)F)CCC12CN(C)c1ccccc12 (stereo unspecified) — lower, -18.4%
- CCC(=O)N1c2ccccc2CC1C(=O)N1CCN(c2cccc(OC)c2)CC1 (stereo unspecified) — higher, 16.8%
- COc1ccc(C)cc1NC(=O)c1[nH]c(C)c(C(C)=O)c1C — higher, 106%
- COC(=O)c1c(C)oc(C)c1S(=O)(=O)NCc1ccc(Cl)cc1 — lower, -3.12%
- CCc1ccc(CCC(=O)Nc2ccc(S(N)(=O)=O)cc2)o1 — lower, -16.8%
- COc1ccccc1N1CCN(C(=O)C2CCN(S(=O)(=O)c3c(C)noc3/C=C/c3ccc(C)cc3)CC2)CC1 — higher, 1.7%
- CCCN(CCC)C(=O)C(Cc1ccccc1)NS(=O)(=O)c1ccc2c(c1)c(=O)n(C)c(=O)n2C (stereo unspecified) — higher, 1.57%
- CCCCc1cc(=O)oc2c(C)c(OCC(=O)N3CCC(C(N)=O)CC3)ccc12 — lower, -17.9%
- CCOC(=O)C1CCN(C(=O)COc2cccc3ccccc23)CC1 — lower, -33.6%
- CC(C)=CCCC(C)CN1CCC(n2nccc2NC(=O)c2ccccc2)CC1 (stereo unspecified) — lower, -18.5%
- COc1ccc(NC(=O)C(c2ccccc2)N2Cc3ccccc3C2=O)cc1 (stereo unspecified) — lower, -2.09%
- CC(C)(C)c1ccc(OC(=O)N2CCCCC2)cc1 — higher, 29.6%
- Cc1c(Cl)cccc1NC(=O)c1noc2c1CCCC2 — lower, -4.84%
- O=C(Nc1c(Br)cc2c(c1Br)Cc1cc([N+](=O)[O-])ccc1-2)C(Cl)Cl — lower, -31.6%
- COc1ccc(-n2c(SC)nc3sc4c(c3c2=O)CCN(C(C)=O)C4)cc1 — higher, 24.9%
- Cc1ccc(CNC(=O)Cn2c(=O)ccc3cc(S(=O)(=O)N4CCCC4)ccc32)cc1 — lower, -10.3%
- Cc1ccn2c(Nc3ccc4c(c3)OCCO4)c(-c3ccc(C)s3)nc2c1 — higher, 10.7%
- CCOc1ccc(Nc2ncnc3scc(-c4ccc(OC)cc4)c23)cc1 — lower, -22.6%
- COc1ccc(-c2csc(-c3c(N)c(C(=O)c4ccc(OC)c(OC)c4)n4ccccc34)n2)cc1 — higher, 9.65%
- N#C/C(=C\c1cccc(F)c1)c1nc(-c2cc3c(ccc4ccccc43)oc2=O)cs1 — lower, 1.4%
- Cc1cc(NC(=O)c2cccc(Cl)c2)ccc1-c1cc2ccccc2oc1=O — higher, 28.2%
- CC(C)(C)c1ccc(OCC(=O)N2CCC(c3nc4ccccc4s3)CC2)cc1 — higher, 4.7%
- COCCn1c(CCC(=O)Nc2cc(C)ccc2C)nc2cccnc21 — higher, 5.25%
- CC1CCN(C(=O)COC(=O)c2cc(=O)[nH]c3ccccc23)CC1 — higher, 10.6%
- CCOC(=O)c1ccc(COC(=O)c2cc(=O)[nH]c3ccccc23)o1 — lower, -5.78%
- CCc1ccc(S(=O)(=O)Nc2cc3c(C(=O)OCc4ccccc4)c(C)oc3c3ccccc23)cc1 — higher, 8.24%
- CCN(CC)C(=O)CSC1c2ccccc2C(=O)N1c1ccccc1 (stereo unspecified) — lower, -6.4%
- COc1ccc(-c2nc3c(c(SCC(=O)Nc4ccc(C(=O)O)cc4)n2)Cc2ccccc2O3)cc1 — higher, 42.3%
- CC(C)c1nnc(NC(=O)COC(=O)/C=C/c2ccc([N+](=O)[O-])cc2)s1 — higher, 28.8%
- CCOC(=O)c1c(C)[nH]c(C)c1C(=O)COC(=O)/C=C/c1cccc([N+](=O)[O-])c1 — lower, -7.36%
